Experimental data: PubChem BioAssay (Tox21)
Values joined by “and” are separate entries in the source; they are usually repeats but may differ in a detail not shown here. Equal values may be shown once. Results filed as inconclusive are left out. Where a call stands in place of a potency, no number is given. More than one record can exist for a structure, and the calls need not agree. Active and inactive are the calls of the source. The call rests on the fitted dose curve; in most records, active means well fitted curve in the direction sought with a large enough effect in the repeat runs; inconclusive means weak or mixed curves; inactive means no such curve, though single readings can be large; an effect the other way counts as inactive or inconclusive.

Experiments:
[1] = Human pregnane X receptor (PXR) small molecule agonists, qHTS cell viability counter screen (AID 1346977); further: nearly all actives have a fitted effect of over 50% in size; further: potency means the concentration at half of the fitted maximal effect
Outline: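 In each well, the PXR reporter HepG2 line was checked for viability: CellTiter-Fluor reagent added 23hr post-dosing, fluorescence read after 1hr incubation at 37C.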

[2] = Caspase-3/7 induction in HepG2 cells by small molecules, qHTS assay (AID 1346978); further: nearly all actives have a fitted effect of over 15% in size
Outline: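 Wild-type HepG2 cells, 2,000/well, settled 5 hr at 37 C and 5% CO2, then compound-treated for 17 hr; caspase-3/7 activity read by luminescent Caspase-Glo 3/7 after 30 min at room temperature.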

[3] = Caspase-3/7 induction in CHO-K1 cells by small molecules, qHTS assay (AID 1346980); further: nearly all actives have a fitted effect of over 15% in size; further: potency means the concentration at half of the fitted maximal effect
Outline: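 Wild-type CHO-K1 cells exposed to compounds for 17hr at 37 C, 5% CO2. Caspase-3/7 activity then measured by Caspase-Glo 3/7 luminescence after 30min at room temperature.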

[4] = Caspase-3/7 induction in HepG2 cells by small molecules, qHTS cell viability counter screen (AID 1346981); further: nearly all actives have a fitted effect of over 30% in size; further: potency means the concentration at half of the fitted maximal effect
Outline: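 In this quantitative HTS counter screen, compounds delivered in DMSO were left on unmodified HepG2 cells for 16 hr at 37 C. Viability was then determined fluorometrically with CellTiter-Fluor, in parallel with caspase-3/7 induction in the same wells.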

[5] = target: Nuclear receptor subfamily 1 group I member 2 (Homo sapiens) (UniProt O75469); experiment: Human pregnane X receptor (PXR) small molecule agonists, qHTS assay (AID 1346982); further: nearly all actives have a fitted effect of over 35% in size; further: potency means the concentration at half of the fitted maximal effect
Nuclear receptor subfamily 1 group I member 2 (Homo sapiens), sequence (O75469 whole entry, looked up): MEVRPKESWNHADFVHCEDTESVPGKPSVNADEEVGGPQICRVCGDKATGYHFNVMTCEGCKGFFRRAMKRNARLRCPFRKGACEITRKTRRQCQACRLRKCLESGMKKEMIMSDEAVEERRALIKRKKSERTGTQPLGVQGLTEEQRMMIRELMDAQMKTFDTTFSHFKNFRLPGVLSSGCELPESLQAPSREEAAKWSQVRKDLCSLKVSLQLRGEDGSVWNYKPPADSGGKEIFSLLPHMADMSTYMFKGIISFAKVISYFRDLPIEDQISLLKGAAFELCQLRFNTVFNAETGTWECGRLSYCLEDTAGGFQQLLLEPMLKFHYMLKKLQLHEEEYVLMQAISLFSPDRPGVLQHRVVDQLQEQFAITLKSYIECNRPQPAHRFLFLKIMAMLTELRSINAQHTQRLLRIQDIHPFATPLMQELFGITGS
Outline: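 Reporter HepG2 cells expressing PXR-Luc are cultured in charcoal-stripped FBS (5%), treated with compounds for 24 hr at 37 C, and assayed by ONE-Glo luminescence after 30 min at room temperature.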

[6] = target: Cytochrome P450 2C19 (Homo sapiens) (UniProt P33261); experiment: Cytochrome P450 Family 2 Subfamily C Member 19 (CYP2C19) small molecule antagonists: luciferase reporter qHTS assay (AID 1671197); further: nearly all actives have a fitted effect of over 65% in size; further: potency means the concentration at half of the fitted maximal effect
Cytochrome P450 2C19 (Homo sapiens), sequence (P33261 whole entry, looked up): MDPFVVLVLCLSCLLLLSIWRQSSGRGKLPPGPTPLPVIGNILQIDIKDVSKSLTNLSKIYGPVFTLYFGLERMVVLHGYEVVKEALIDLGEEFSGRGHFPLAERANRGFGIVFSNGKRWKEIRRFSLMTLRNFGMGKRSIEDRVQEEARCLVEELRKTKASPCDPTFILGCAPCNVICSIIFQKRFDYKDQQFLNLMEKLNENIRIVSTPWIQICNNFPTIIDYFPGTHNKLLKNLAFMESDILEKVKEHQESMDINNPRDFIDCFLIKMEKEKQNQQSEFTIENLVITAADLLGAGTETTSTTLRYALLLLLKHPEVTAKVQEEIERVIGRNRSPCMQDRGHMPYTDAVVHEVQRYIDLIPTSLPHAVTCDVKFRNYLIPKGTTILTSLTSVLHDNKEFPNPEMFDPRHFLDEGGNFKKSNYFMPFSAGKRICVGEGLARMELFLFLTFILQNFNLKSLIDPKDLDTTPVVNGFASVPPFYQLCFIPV
Outline: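 Light output is proportional to CYP2C19 activity: proluciferin substrate is converted to luciferin, then detected by a luciferin detection reagent that also stops the 1 h, 37C NADPH-driven reaction. Ketoconazole serves as positive control.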

[7] = target: Cytochrome P450 2C9 (Homo sapiens) (UniProt P11712); experiment: Cytochrome P450 Family 2 Subfamily C Member 9 (CYP2C9) small molecule antagonists: luciferase reporter qHTS assay (AID 1671198); further: nearly all actives have a fitted effect of over 50% in size; further: potency means the concentration at half of the fitted maximal effect
Cytochrome P450 2C9 (Homo sapiens), sequence (P11712 whole entry, looked up): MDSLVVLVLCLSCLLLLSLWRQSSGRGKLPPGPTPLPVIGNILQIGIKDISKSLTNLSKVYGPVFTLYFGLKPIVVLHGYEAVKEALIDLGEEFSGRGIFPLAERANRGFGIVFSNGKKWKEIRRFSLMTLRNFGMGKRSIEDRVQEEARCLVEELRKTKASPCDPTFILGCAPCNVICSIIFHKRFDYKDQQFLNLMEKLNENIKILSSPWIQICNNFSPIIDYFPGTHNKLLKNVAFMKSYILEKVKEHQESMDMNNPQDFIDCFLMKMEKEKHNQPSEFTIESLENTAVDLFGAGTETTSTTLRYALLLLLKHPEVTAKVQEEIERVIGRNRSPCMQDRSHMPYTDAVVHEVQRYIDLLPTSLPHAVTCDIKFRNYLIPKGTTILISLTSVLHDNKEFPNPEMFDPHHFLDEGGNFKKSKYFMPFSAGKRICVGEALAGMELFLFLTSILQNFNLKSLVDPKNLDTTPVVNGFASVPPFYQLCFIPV
Outline: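 P450-Glo proluciferin substrate with CYP2C9 enzyme; 10 min RT preincubation, then NADPH regeneration 1 h at 37C; luciferin detection reagent 20 min RT, luminescence in relative luminescence units.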

[8] = target: Cytochrome P450 1A2 (Homo sapiens) (UniProt P05177); experiment: Cytochrome P450 Family 1 Subfamily A Member 2 (CYP1A2) small molecule antagonists: luciferase reporter qHTS assay (AID 1671199); further: nearly all actives have a fitted effect of over 50% in size; further: potency means the concentration at half of the fitted maximal effect
Cytochrome P450 1A2 (Homo sapiens), sequence (P05177 whole entry, looked up): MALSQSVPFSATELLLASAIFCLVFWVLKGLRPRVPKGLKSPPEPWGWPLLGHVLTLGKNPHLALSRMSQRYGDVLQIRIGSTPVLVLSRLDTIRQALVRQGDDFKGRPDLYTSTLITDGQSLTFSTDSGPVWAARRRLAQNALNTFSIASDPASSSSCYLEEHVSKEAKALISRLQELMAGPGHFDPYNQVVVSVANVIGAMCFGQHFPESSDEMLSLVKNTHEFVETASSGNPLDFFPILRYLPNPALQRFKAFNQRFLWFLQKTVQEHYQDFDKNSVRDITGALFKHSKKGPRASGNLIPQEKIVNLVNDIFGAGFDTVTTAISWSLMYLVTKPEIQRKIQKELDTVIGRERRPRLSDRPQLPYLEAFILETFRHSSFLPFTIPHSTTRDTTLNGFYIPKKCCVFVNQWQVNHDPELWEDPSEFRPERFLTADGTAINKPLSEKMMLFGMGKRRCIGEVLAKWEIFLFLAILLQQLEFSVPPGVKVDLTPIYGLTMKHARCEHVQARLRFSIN
Outline: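 Steps: enzyme-substrate mix dispensed; test compounds and furafylline control pinned in; 10 min room temperature; NADPH regeneration solution added, 1 h; reaction stopped with luciferin detection reagent; luminescence read after 20 min.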

[9] = target: Voltage-gated inwardly rectifying potassium channel KCNH2 (Homo sapiens) (UniProt Q12809); experiment: Human Ether-a-go-go-Related Gene (hERG) channel small molecule antagonists: fluorescence cell-based qHTS assay (AID 1671200);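 further: hERG-expressing U2OS cells given a thallium stimulus after FluxOR II dye loading; series mostly up to about 77 µM; nearly all actives have a fitted effect of over 50% in size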
Voltage-gated inwardly rectifying potassium channel KCNH2 (Homo sapiens), sequence (Q12809 whole entry, looked up): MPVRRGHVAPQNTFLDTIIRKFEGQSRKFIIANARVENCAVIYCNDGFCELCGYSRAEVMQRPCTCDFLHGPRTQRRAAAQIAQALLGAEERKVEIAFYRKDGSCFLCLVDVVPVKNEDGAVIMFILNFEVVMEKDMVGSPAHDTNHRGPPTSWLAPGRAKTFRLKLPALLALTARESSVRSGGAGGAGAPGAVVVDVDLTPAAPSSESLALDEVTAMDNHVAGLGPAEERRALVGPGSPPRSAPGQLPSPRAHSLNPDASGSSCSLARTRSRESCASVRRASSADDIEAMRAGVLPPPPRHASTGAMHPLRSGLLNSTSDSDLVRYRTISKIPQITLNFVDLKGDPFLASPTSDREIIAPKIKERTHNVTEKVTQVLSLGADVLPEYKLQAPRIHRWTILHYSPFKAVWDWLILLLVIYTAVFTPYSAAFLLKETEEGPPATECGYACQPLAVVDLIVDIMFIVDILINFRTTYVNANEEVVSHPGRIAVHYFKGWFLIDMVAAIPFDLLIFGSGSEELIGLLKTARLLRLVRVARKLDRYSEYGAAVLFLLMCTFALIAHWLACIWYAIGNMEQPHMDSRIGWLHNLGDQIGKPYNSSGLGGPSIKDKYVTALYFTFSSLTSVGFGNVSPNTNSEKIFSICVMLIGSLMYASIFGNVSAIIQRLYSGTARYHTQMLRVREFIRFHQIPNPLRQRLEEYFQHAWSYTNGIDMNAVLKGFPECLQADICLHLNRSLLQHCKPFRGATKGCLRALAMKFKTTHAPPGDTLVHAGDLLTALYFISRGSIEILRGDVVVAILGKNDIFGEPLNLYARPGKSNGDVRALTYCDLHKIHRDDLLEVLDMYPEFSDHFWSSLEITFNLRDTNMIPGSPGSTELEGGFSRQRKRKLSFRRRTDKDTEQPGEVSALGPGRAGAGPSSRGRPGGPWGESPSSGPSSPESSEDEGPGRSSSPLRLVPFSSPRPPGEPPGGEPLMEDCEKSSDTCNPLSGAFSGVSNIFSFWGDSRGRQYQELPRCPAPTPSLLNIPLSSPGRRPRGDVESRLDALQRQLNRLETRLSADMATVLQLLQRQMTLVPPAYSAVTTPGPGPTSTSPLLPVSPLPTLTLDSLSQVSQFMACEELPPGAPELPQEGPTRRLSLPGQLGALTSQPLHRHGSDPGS
Outline: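 In this thallium-flux screen, overnight-cultured U2OS cells bearing the channel are dye-loaded in darkness for an hour, rested 10 min at room temperature, and then monitored kinetically at 480/540 nm for two minutes post-stimulus.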

[10] = target: Cytochrome P450 3A4 (Homo sapiens) (UniProt P08684); experiment: Cytochrome P450 Family 3 Subfamily A Member 4 (CYP3A4) small molecule antagonists: luciferase reporter qHTS assay (AID 1671201)
Cytochrome P450 3A4 (Homo sapiens), sequence (P08684 whole entry, looked up): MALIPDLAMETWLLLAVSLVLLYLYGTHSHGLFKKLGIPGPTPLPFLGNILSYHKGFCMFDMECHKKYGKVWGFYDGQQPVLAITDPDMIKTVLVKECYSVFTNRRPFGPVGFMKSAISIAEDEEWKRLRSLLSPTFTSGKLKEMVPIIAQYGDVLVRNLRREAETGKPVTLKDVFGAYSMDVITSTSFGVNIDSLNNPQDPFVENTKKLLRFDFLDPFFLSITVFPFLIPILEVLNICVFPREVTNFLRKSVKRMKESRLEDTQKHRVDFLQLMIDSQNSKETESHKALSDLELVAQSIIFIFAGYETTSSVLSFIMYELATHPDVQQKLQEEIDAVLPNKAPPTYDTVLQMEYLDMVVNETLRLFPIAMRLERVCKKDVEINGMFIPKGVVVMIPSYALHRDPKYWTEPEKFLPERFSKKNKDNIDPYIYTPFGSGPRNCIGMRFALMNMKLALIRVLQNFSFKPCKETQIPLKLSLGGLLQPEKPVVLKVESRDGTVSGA
Outline: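 CYP3A4 activity was followed with a P450-Glo proluciferin substrate. Test compounds in DMSO were preincubated 10 min; NADPH regeneration then ran 1 h, and light output was read 20 min after detection reagent.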

[11] = target: Nuclear receptor subfamily 1 group I member 2 (Rattus norvegicus) (UniProt Q9R1A7); experiment: Rat pregnane X receptor (rPXR) activation by small molecules, qHTS assay (AID 1346983); settings: rPXR luciferase reporter cells, One-Glo luminescence, 24 h; stronger effect = higher value; further: nearly all actives have a fitted effect of over 20% in size
Nuclear receptor subfamily 1 group I member 2 (Rattus norvegicus), sequence (Q9R1A7 whole entry, looked up): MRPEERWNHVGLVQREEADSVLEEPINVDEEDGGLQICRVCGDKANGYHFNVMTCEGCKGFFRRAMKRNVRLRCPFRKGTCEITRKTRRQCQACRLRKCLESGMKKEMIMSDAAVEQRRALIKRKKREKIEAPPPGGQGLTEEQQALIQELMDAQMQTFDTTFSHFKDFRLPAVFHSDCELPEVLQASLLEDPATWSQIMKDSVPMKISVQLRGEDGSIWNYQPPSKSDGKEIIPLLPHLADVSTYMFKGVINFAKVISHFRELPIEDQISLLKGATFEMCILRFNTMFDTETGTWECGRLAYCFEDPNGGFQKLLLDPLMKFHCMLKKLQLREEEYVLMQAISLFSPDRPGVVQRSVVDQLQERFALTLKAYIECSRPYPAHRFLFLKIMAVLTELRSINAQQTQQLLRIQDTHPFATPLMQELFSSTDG
Outline: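 Cell-based rPXR activation assay: rPXR cells, 2,000 per well, rested 5hr at 37 C, then exposed to compounds in DMSO for 24 hr at 37 C. Luciferase activity read by One-Glo luminescence after 30 min at room temperature.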

[12] = target: Cytochrome P450 2D6 (Homo sapiens) (UniProt P10635); experiment: Cytochrome P450 Family 2 Subfamily D Member 6 (CYP2D6) small molecule antagonists: luciferase reporter qHTS assay (AID 1671196); further: nearly all actives have a fitted effect of over 50% in size; further: potency means the concentration at half of the fitted maximal effect
Cytochrome P450 2D6 (Homo sapiens), sequence (P10635 whole entry, looked up): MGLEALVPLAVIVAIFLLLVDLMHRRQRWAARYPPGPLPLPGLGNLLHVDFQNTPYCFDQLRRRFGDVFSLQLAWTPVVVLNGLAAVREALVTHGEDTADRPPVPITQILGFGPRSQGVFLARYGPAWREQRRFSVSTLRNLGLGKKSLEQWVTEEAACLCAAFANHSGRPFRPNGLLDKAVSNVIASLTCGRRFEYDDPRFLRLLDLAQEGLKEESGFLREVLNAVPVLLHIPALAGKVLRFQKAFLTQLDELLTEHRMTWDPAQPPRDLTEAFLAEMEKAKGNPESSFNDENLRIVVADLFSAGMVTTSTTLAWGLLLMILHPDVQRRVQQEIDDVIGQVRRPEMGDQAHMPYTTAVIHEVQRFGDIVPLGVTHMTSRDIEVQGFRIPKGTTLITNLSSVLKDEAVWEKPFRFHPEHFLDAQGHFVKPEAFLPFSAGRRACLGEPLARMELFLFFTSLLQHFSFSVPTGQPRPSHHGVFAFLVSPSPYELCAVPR
Outline: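 Test chemicals meet CYP2D6 plus proluciferin substrate (10 min, RT); NADPH regenerating solution then drives turnover for 1 h. Detection reagent halts the reaction; luminescence measured after 20 min.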

| SMILES | Potency [1] | Potency [2] | Potency [3] | Potency [4] | Potency [5] | Potency [6] | Potency [7] | Potency [8] | Potency [9] | Potency [10] | max activation [11] | Potency [12] |
| --- | --- | --- | --- | --- | --- | --- | --- | --- | --- | --- | --- | --- |
| CN1CCCC1=O | inactive | inactive | inactive | inactive | 63.2 µM (active) and inactive | inactive | inactive | inactive | inactive | inactive | – | – |
| O=c1n(CCCN2CCN(c3cccc(Cl)c3)CC2)nc2ccccn12 | inactive | inactive | inactive | inactive | – | – | – | – | – | – | -1.08% (inactive) | – |
| Nc1nc(N)c2nc(-c3ccccc3)c(N)nc2n1 | inactive | inactive | inactive | inactive | 49.1 µM (active) and 61.1 µM (active) and 26.6 µM (active) | inactive | – | 36 µM (active) and 31.7 µM (active) and 24.5 µM (active) | inactive | – | – | – |
| OCCOCCOCCOCCOCCO | inactive | inactive | inactive | inactive | – | – | – | – | inactive | – | – | – |
| Cc1ccc(Cl)cc1 | inactive | inactive | inactive | inactive | inactive | inactive | 63.3 µM (active) | inactive | inactive | inactive | – | 33.5 µM (active) and inactive |
| COc1c(Cl)ccc(Cl)c1C(=O)O | inactive | inactive | inactive | inactive | inactive | inactive | 39.9 µM (active) | inactive | inactive | inactive | – | – |
| N#CCC(=O)O | inactive | inactive | inactive | inactive | – | inactive | inactive | inactive | inactive | inactive | – | inactive |
| CCc1cccc(CC)c1N | inactive | inactive | inactive | inactive | inactive | inactive and 79.6 µM (active) | 71 µM (active) | 22.6 µM (active) and 5.64 µM (active) | inactive | inactive | – | – |
| CCCCCCCCC(=O)O | inactive | inactive | inactive | inactive | inactive | 30.7 µM (active) | 61.3 µM (active) and 79.6 µM (active) | 38.6 µM (active) | inactive | inactive | – | – |
| CC1=CC(=O)CC(C)(C)C1 | inactive | inactive | inactive | inactive | 62.9 µM (active) and inactive | 18.4 µM (active) and inactive | inactive | 36.6 µM (active) and inactive | inactive | inactive | – | inactive |
| c1cnc2c(c1)ccc1cccnc12 | 1.26 µM (active) | inactive | 978 nM (active) and 1.37 µM (active) and inactive | inactive | 2.76 µM (active) and 10.9 µM (active) and 24.3 µM (active) | 10.1 µM (active) and 8.94 µM (active) and 10 µM (active) | 8.94 µM (active) | 10.1 µM (active) and 14.2 µM (active) and 11.2 µM (active) | inactive | inactive | – | – |
| Cc1ccc(C)c(S(=O)(=O)O)c1 | inactive | inactive | inactive | inactive | inactive | inactive | inactive | inactive | inactive | inactive | – | – |
| Clc1cccc(Cl)c1NC1=NCCN1 | inactive | inactive | inactive | inactive | – | – | – | – | inactive | – | – | – |
| O=C1O[C@H]([C@H](O)CO)C(O)=C1O | inactive | inactive | inactive | inactive | inactive | inactive | inactive | inactive | inactive | inactive | – | inactive |
| COc1ccc2cc3[n+](cc2c1OC)CCc1cc2c(cc1-3)OCO2 | inactive | inactive | inactive | 54.9 µM (active) | inactive | 20.2 µM (active) and inactive | inactive | 25.4 µM (active) and 14.4 µM (active) | inactive | – | – | – |
| Cc1ncc(CO)c(CO)c1O | inactive | inactive | inactive | inactive | inactive | inactive | – | inactive | inactive | inactive | – | inactive |
| O=C(O)C1=NN(c2ccc(S(=O)(=O)O)cc2)C(=O)C1 | inactive | inactive | inactive | inactive | inactive | 35.6 µM (active) | inactive | 35.6 µM (active) and inactive | inactive | inactive | – | inactive |
| C=C1C[C@]23C[C@@]1(O)CC[C@H]2[C@@]12C=C[C@H](O)[C@@](C)(C(=O)O1)[C@H]2[C@@H]3C(=O)O | – | inactive | inactive | inactive | – | – | – | – | inactive | – | – | – |
| CCCOCC(C)O (stereo not given) | inactive | inactive | inactive | inactive | inactive | inactive | inactive | inactive | inactive | inactive | – | – |
| Nc1cccc(N)n1 | inactive | inactive | inactive | inactive | inactive | 39.9 µM (active) | – | inactive | inactive | inactive | – | – |
| CCCCCC(C)=O | inactive and 61.1 µM (active) | inactive | inactive | inactive | inactive | 81.3 µM (active) and inactive | inactive | inactive | inactive | inactive | – | inactive |
